Sampled rows, rich in hits. Any-hit rate of the full collection: about 3.5%.
PPC-1+TRAIL kill: compounds killing PPC-1 cancer cells with TRAIL present, primary screen, TRAIL potentiator project, ATPLite luminescence, uHTS; AID 1443, 2008; cell killing (% activity), % at 4 µM or 5 µM; 220,000 compounds, 0.41% hits; PPC-1 cells + TRAIL, ATPLite viability luminescence;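 active means cell killing above 50% in the first pass at 4 µM, then a duplicate retest at 5 µM averaging 50% or more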;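 further: plate controls were cells with TRAIL plus DMSO for no effect and medium-only wells lacking cells for full effect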
TROY NFkB inh: inhibitors of TROY-driven NF-kB signaling, primary screen, Q293 LMP1-TROYcd cells, NF-kB luciferase, uHTS | 360,000 compounds, 0.98% hits | Q293 LMP1-TROYcd NF-kB luciferase reporter, 4 h | inhibition, % at 10 µM;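 active means compounds whose plate-normalised and pattern-corrected inhibition of the luciferase reporter signal at the single screening dose is 50% or more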
TRAIL sens C8: viability loss with TRAIL in NB7+C8 cells, primary screen, TRAIL sensitizer project, cell-based, ATPlite luminescence; inhibition (viability loss, TRAIL sensitization), % at 10 µM; 360,000 compounds, 1% hits; AID 624354, 2012;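 active means compounds causing at least 50% loss of cell viability in the single-dose screen, relative to plate controls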
Platelet DG rel: inhibitors of platelet dense granule secretion, primary screen, cell-based, MLPCN, human platelets; human platelet-rich plasma, SFLLRN dense granule ATP release, luminescence; inhibition, %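 (compounds screened at 7.5 µM in platelet-rich plasma)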; 300,000 compounds, 0.22% hits; AID 1663, 2009;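 active means mean replicate score, as percent of positive control, at or above 50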
TWEAK Fn14 block: inhibitors of TWEAK-Fn14 signaling, primary screen, luciferase reporter cells, uHTS; TWEAK-stimulated Fn14 reporter cells, luciferase luminescence, 8 h; inhibition, % at 10 µM; 360,000 compounds, 2% hits; in the data active means inhibition above about 50%
HSP90 refold inh: HSP90 inhibitors, primary screen, cell lysate, luminescence; 290,000 compounds, 0.91% hits; inhibition, % at 5.6 µM; AID 1789, 2009; Heat shock protein HSP 90 (rabbit reticulocyte lysate; luciferase refolding); Rabbit reticulocyte lysate, luciferase refolding luminescence, 3 h;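 active means inhibition above the screen-wide mean plus 3 SD, computed separately per campaign, cut at about 16% in these data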;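 further: 0% = DMSO wells and 100% = 60 µM geldanamycin wells; inhibitors lower the luminescence because luciferase stays unfolded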
The depositor's hits bear a star; · = no result given.

SMILES	PPC-1+TRAIL kill	TROY NFkB inh	TRAIL sens C8	Platelet DG rel	TWEAK Fn14 block	HSP90 refold inh
COc1ccc(/C=C2\Cc3ccccc3C2=O)cc1OC	12	-66	10	0	-5	0
O=C(CCc1ccc(Oc2cc([N+](=O)[O-])cc([N+](=O)[O-])c2)cc1)Nc1cccc(Cl)c1	7	29	-5	5	59*	0
CCC(=O)Nc1ccc(NC(=O)c2ccco2)cc1	29	-17	57*	-3	-4	0
O=C(O)c1ccccc1-c1ccccc1C(=O)Nc1nc2ccccc2s1	14	-16	10	-2	6	-1
CC(C)C(Cl)=NOC(=O)Nc1ccc(S(N)(=O)=O)cc1	·	-17	4	·	56*	·
O=C1CCC(C(=O)N2CCc3c(Cl)cccc3C2)CN1CCCN1CCOCC1 (centres undefined)	·	-6	2	16	-2	-5
CC(=O)c1c(C)nn(CC(=O)NC2CCCN(Cc3ccc(CC(C)C)cc3)C2)c1C (centres undefined)	·	10	14	77*	-10	-1
COc1ccc(CN=C(C)c2c(C(F)(F)F)[nH]n(-c3nc4ccccc4s3)c2=O)cc1	4	-34	-7	3	58*	2
O=C(c1cccc(N2CCCC2=O)c1)N1CCN(c2ccccc2)CC1	6	76*	5	-1	46	-2
COc1ccc(CN2C[C@@H](CO)O[C@@H](n3cnc4c(N(C)C)ncnc43)C2)cc1	·	-9	-11	·	-25	·
COc1ccc2c(c1)c(C(C)=O)c(C)n2CCc1ccccc1	·	27	-6	-4	69*	-1
COc1ccc(NC(=O)CCNS(=O)(=O)c2ccc3[nH]c(=O)oc3c2)cc1Cl	·	7	-16	-8	7	-1
CCOC(=O)CNC(=O)CSc1nc(C)cc(C)c1C#N	18	-14	21	-6	-12	8
Cc1nn(-c2ccccc2)c(Cl)c1/C=N/NC(=O)c1ccn[nH]1	·	-16	75*	2	50*	17*
C[C@H](CO)N1C[C@H](C)[C@H](CN(C)Cc2ccncc2)OCc2ccccc2-c2c(n(C)c3ccccc23)C1=O	·	6	0	·	10	·
O=C(Nc1cccnc1N1CCOCC1)c1cc2ccccc2oc1=O	-3	-67	0	7	-13	·
Oc1cccc(CN2CCOCC2)c1O	·	1	18	·	19	·
CCN1/C(=C/C(C)=C/c2sc3ccccc3[n+]2CC)Sc2ccccc21	47	33	50*	17	82*	1
COc1ccccc1OCCNC(=O)C1CC(=O)N(c2cccc(SC)c2)C1 (centres undefined)	·	8	0	-21	3	·
COc1cc(-c2cnc3c(NC=O)cc(-c4cccc(NC(C)=O)c4)cn23)cc(OC)c1OC	·	25	5	·	60*	·
Cc1ccc(NC(=O)c2cnn(-c3ccccc3)c2C)cc1	·	1	45	13	64*	11
O=C(N/N=C/c1coc2ccccc2c1=O)c1ccccc1Br	14	21	-2	-5	58*	-3
COc1ccc(C=C2OC(=O)C(C(C)=O)=C2O)cc1	·	-20	84*	·	13	·
Cc1ccc(S(=O)(=O)N2CCN(Cc3nc4ccccc4[nH]3)CC2)cc1C	28	53*	-3	-3	-4	-6
N#C/C(=N\Nc1ccc([N+](=O)[O-])cc1)C(N)=S	8	44	3	28	33	2
OC[C@H]1O[C@@H](n2cnc3c(NC4CCCC4)ncnc32)[C@H](O)[C@@H]1O	3	11	-2	57*	-45	4
Cc1c(NC(=O)COC(=O)c2c3c(nc4ccccc24)CCCC3)c(=O)n(-c2ccccc2)n1C	4	17	-11	-1	-11	2
COc1ccccc1-c1cc2nc(NCCc3ccc(S(N)(=O)=O)cc3)ccn2n1	·	-10	-7	·	-4	·
COc1ccccc1C=NN=C(NN=Cc1ccccc1OC)NN=Cc1ccccc1OC	·	56*	69*	·	101*	·

Bioassay records: PubChem BioAssay, several laboratories
